# Results as given in PubChem BioAssay (NCI).
# This is part of a sample that, as a whole, favours compounds with a hit. Of some 79,000 tested, about 15% had one in any assay. A number with no mark means an inactive call. Active and inactive are the calls of the source. No stated cut-off is given here; in the data, active means growth inhibition above about 70%; inactive means the rest.
# What was measured:
# [1] = NCI Yeast Anticancer Drug Screen. Data for the rad50 strain (AID 155);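 further: 0% = growth of vehicle-only cultures of the same strain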; conditions: S. cerevisiae rad50 strain growth inhibition, active compounds read high
# In short: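 Compounds were tested on a yeast strain with an engineered DNA damage repair alteration; the reported value is growth inhibition normalised to vehicle treatment.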
# [2] = NCI Yeast Anticancer Drug Screen. Data for the mec2-1 strain (AID 157); conditions: S. cerevisiae mec2-1 strain, active compounds read high
# In short: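 Mutant yeast (mec2-1) grown with compound; growth inhibition relative to vehicle control reported.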
# [3] = NCI Yeast Anticancer Drug Screen. Data for the sgs1 mgt1 strain (AID 161);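 further: 0% = growth of cultures given vehicle only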; conditions: S. cerevisiae sgs1 mgt1 strain, active compounds read high
# In short: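 Growth of a repair-deficient yeast mutant was monitored after compound treatment and expressed as inhibition relative to vehicle-treated cultures.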
# [4] = NCI Yeast Anticancer Drug Screen. Data for the cln2 rad14 strain (AID 165);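 further: 0% = growth equal to vehicle treated cultures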; conditions: S. cerevisiae cln2 rad14 strain, active compounds read high
# In short: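 Readout is yeast growth inhibition versus vehicle-treated controls, using a strain with cln2 and rad14 alterations exposed to compound.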
# [5] = NCI Yeast Anticancer Drug Screen. Data for the bub3 strain (AID 167); conditions: S. cerevisiae bub3 mutant strain, active compounds read high
# In short: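 Growth of a checkpoint-deficient yeast mutant is measured after compound exposure. Values represent inhibition relative to vehicle.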
# [6] = NCI Yeast Anticancer Drug Screen. Data for the mlh1 rad18 strain (AID 175); conditions: S. cerevisiae mlh1 rad18 strain growth inhibition, active compounds read high
# In short: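 Genetically defined yeast (DNA repair-deficient) exposed to compounds; growth inhibition determined relative to vehicle.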
# [7] = at 5.0 µM (retest, dose inferred, filed as 0.5)
# [8] = at 50.0 µM (retest, dose inferred, filed as 5.0)
SMILES,"growth inhibition [1, 7]","growth inhibition [1, 8]",growth inhibition ([1]; at 50.0 µM),"growth inhibition [2, 7]","growth inhibition [2, 8]",growth inhibition ([2]; at 50.0 µM),"growth inhibition [3, 7]","growth inhibition [3, 8]",growth inhibition ([3]; at 50.0 µM),"growth inhibition [4, 7]","growth inhibition [4, 8]",growth inhibition ([4]; at 50.0 µM),"growth inhibition [5, 7]","growth inhibition [5, 8]",growth inhibition ([5]; at 50.0 µM),"growth inhibition [6, 7]","growth inhibition [6, 8]",growth inhibition ([6]; at 50.0 µM)
CCNCCNc1cc(O)c2c(c1O)C(=O)c1ccccc1C2=O,73% (active),98% (active),87.2% (active),92% (active),98% (active),84.9% (active),78% (active),98% (active),83.5% (active),30%,83% (active),67.8%,96% (active),98% (active),78.5% (active),91% (active),98% (active),91.7% (active)
Nc1ccc2c(c1)[nH]c(=O)c1cccc(Cl)c12,-32%,89% (active),96.1% (active),-34%,88% (active),55.3%,-39%,80% (active),61.2%,-31%,94% (active),63.9%,-52%,90% (active),32.5%,-40%,95% (active),93.1% (active)
CC(=O)Oc1c(Cl)cc(Cl)cc1C(c1cc(Cl)cc(Cl)c1OC(C)=O)C(Cl)(Cl)Cl,6%,31%,90.8% (active),2%,25%,98.3% (active),-1%,-5%,83.9% (active),-10%,2%,82.8% (active),-3%,20%,98.3% (active),-2%,23%,95.5% (active)
COC1CCC(O)C(CO)O1 (stereo unspecified),100% (active),99% (active),99.5% (active),100% (active),99% (active),99.6% (active),100% (active),99% (active),99.7% (active),100% (active),99% (active),99.6% (active),99% (active),99% (active),99.5% (active),99% (active),99% (active),99.5% (active)
CCCCCCC(=O)CC(SCCN)c1ccccc1Cl (stereo unspecified),9%,52%,99.2% (active),-5%,56%,99.4% (active),-12%,48%,99.2% (active),12%,99% (active),98.3% (active),-5%,99% (active),98.9% (active),1%,55%,98.8% (active)
COC(=O)c1ncc(Cl)cc1Cl,3%,-4%,59.9%,0%,-7%,39.8%,0%,-7%,58.8%,7%,-7%,22.1%,1%,-19%,38.4%,0%,-1%,46.4%
COC(=O)c1cc(-c2ccccc2)[nH]c(=O)c1C#N,-8%,-32%,44.5%,-18%,-15%,5.25%,-5%,-16%,75.8% (active),-36%,-21%,22.6%,-24%,-23%,-24.7%,0%,-21%,52%
O=C(c1cccc(Cl)c1)c1ccc2ccccc2c1C(=O)O,10%,1%,12.3%,-8%,0%,45.9%,-1%,1%,0.7%,-3%,-1%,5.6%,-6%,1%,-1.5%,-6%,5%,5.75%
CCCCCC(CO)C(O)(C(F)(F)F)C(F)(F)F (stereo unspecified),-23%,-5%,44.8%,-26%,7%,33.9%,1%,9%,65.4%,3%,15%,47.4%,0%,11%,-30.4%,-26%,-1%,49.1%
COc1ccc(/C=C(\C#N)c2ccccc2)cc1OC,0%,55%,86.6% (active),-18%,29%,87.3% (active),1%,53%,88.5% (active),30%,34%,54.5%,5%,66%,84.4% (active),-6%,64%,90.2% (active)
C/C=c1/[nH]c(=O)/c(=C\c2ccccc2)[nH]c1=O,-3%,9%,11.3%,2%,-1%,-3.8%,-2%,2%,-5.45%,3%,-2%,24.6%,-2%,-4%,-7.35%,24%,1%,4.35%
Cc1c(C#N)c(N)nc2c(C(N)=O)nsc12,-2%,-13%,13.2%,-2%,-8%,8.75%,-3%,-9%,10.7%,-2%,-18%,53.6%,9%,16%,-8.4%,-1%,-11%,26.2%
